The values that follow come from PubChem BioAssay AID1851 (National Center for Advancing Translational Sciences (NCATS), 2009).

Several values for one entry are separate records, joined by “and”; a condition that tells them apart may be missing. Identical values can stand only once. The campaign covered roughly 16,000 compounds. About 5,800 (36%) were called active. Not shown: some 23% with an inconclusive outcome. Calls follow the shape of the dose curve; as a rule, active = well fitted curve in the direction sought with a large enough effect; inconclusive = small, poorly fitted or top-dose-only effect, or effect the other way; inactive = no such curve, though single readings can be large or run the other way. The list shows a part of the results. The source holds several records for some structures; these can differ, active in one and inactive in another.
% is scaled to controls: 0 for no effect and ±100 for the full control effect.

Chain of Cytochrome P450 2C19 (Homo sapiens) (P33261 whole entry, looked up): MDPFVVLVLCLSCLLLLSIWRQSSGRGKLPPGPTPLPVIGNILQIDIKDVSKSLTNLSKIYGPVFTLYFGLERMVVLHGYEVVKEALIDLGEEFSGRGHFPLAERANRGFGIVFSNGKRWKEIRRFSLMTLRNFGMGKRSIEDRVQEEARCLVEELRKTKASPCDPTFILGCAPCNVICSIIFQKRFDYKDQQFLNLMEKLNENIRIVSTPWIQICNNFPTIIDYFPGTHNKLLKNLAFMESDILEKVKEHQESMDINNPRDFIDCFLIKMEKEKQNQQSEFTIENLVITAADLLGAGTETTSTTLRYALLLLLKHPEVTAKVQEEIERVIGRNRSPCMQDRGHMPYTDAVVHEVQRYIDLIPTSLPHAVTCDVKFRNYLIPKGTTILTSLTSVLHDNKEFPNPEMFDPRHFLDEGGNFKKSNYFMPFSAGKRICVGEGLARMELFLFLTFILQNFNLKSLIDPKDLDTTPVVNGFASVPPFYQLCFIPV

The assay addresses Cytochrome P450 2C19 (Homo sapiens) (UniProt P33261). As to the kind of experiment: Cytochrome panel assay with activity outcomes. The following applies: recombinant CYP, pro-luciferin dealkylation, luminescence, p450-cyp2c19; series mostly up to 57.1 µM.
`Cc1ccccc1-c1cncnc1N(C)Cc1ccco1`: the AC50 was 5.01 µM (active).
Consider `COc1ccccc1C(=O)O/N=C1/CCCc2c1ccc(OC)c2[N+](=O)[O-]`, for which the concentration at half-maximal activity (AC50) is 0.631 µM (active).
The same measure, in the same setting: the figure for `COc1ccccc1-c1cc(NCc2cnc(C)cn2)ncn1` is 15.8 µM (active).
The same measure, in the same setting: the same measure for `CS(=O)(=O)Nc1ccc([N+](=O)[O-])cc1OC1CCCCC1`: 0.0794 µM (active).
On the same count and under the same terms, the entry for `Cc1cc(C)cc(NC(=O)C/C(N)=N/O)c1` is “inactive”.
Turning to `Cc1cc(C(=O)Nc2ccc(N3CCOCC3)cc2)c2ccccc2n1`, the AC50 result is “inactive”.
Same read-out and setting: the figure for `Cc1cc(C)cc(N(CC(=O)NCCSc2ccccn2)S(=O)(=O)c2ccccc2)c1` is 2.24 µM (active); for `Cc1c(C(=O)N2CCCCCC2)nnn1-c1nonc1N` it is 7.94 µM (active); for `Cc1cnc(CNc2ncnc3ccc(-c4cccc(NS(C)(=O)=O)c4)cc23)cn1` it is “inactive”.
Same read-out and setting: the same measure for `COc1ccc(C(C(=O)NC2CCCC2)N(C(=O)c2snc(-c3ccc(F)cc3)c2N)c2ccccc2)cc1` (stereo unspecified): “inactive”; for `COc1ccc(-n2c(=O)c(-c3ccc(F)cc3)nc3cnc(OC)nc32)cc1`: “inactive”.
Still for that read-out and setting: the figure for `COc1cccc(-c2nccc(-n3ccnc3)n2)c1` is 2.51 µM (active); for `O=C1CC(=Nc2ccccc2)NN1c1ccccc1` it is 5.62 µM (active); for `COc1ccc(NC(=O)c2cc(S(=O)(=O)N3CCS(=O)(=O)CC3)ccc2Cl)cc1` it is “inactive”.
As to `COc1cc(NC(=S)Nc2ccc(S(=O)(=O)N3CCOCC3)cc2)cc(OC)c1OC`, the AC50 was 10 µM (active).
`O=C(O)c1cc2ccccc2c(S(=O)(=O)O)c1O`: the activity, negative = inhibition was 23.2% [at 11.4 µM] (inactive).
In the case of `CN1CCN(NC(=O)c2ccccc2F)CC1`, the AC50 result is “inactive”.
On the same count and under the same terms, the entry for `CN=C(NC#N)NCCSC[C@H]1N=CN=C1C` is “inactive”; for `CCC[C@H]1C[C@H](C(=O)N[C@H]([C@@H]2O[C@H](SC)[C@@H](O)[C@H](O)[C@@H]2O)[C@H](C)O)N(C)C1` it is “inactive”.
On the same count and under the same terms, the figure for `CCOC(=O)c1[nH]c(C)c(C(=O)OCC(=O)N2c3ccccc3CC2C)c1C` (stereo unspecified) is 11.2 µM (active).
Same read-out and setting: the same measure for `CC(C)NC[C@@H](O)COc1cccc2ccccc12`: “inactive”.
As for `CCN(CC)CCOc1ccc(Cc2ccccc2)cc1`, the AC50 is 15.8 µM (active).
Still for that read-out and setting: the figure for `O=C(N/N=C/c1ccc([N+](=O)[O-])o1)c1cc(-c2ccncc2)nc2ccccc12` is 2.82 µM (active).
In the case of `CC1=NS(=O)(=O)c2cc(Cl)ccc2N1`, the AC50 result is “inactive”.
Still for that read-out and setting: the figure for `CC(C)OC(=O)c1cc2c(ccn2C)n1CC(=O)N1CCC(Cc2ccccc2)CC1` is 14.1 µM (active); for `CN1CCN(c2ncc3nc(-c4ccc(Cl)cc4)c(=O)n(C4CC4)c3n2)CC1` it is “inactive”.
Still for that read-out and setting: the entry for `Cc1cnc(CNc2cc(-c3ccccc3C)ncn2)cn1` is “inactive”; for `CC(C)(C)C1CCC(OCC(O)CN2CCN(c3ccccc3)CC2)CC1` (stereo unspecified) it is “inactive”; for `Cc1cc2cc3c(C)cc(=O)oc3c(C)c2o1` it is “inactive”.
Regarding `Cc1cccc(Oc2ncc(-c3ccc(Cl)cc3)cn2)c1C`, the concentration at half-maximal activity (AC50) was 14.1 µM (active).
On the same count and under the same terms, the same measure for `O=C(Nc1ccc2ccccc2c1)[C@@H]1C[C@H]1[C@@H](NP(=O)(c1ccccc1)c1ccccc1)c1ccccc1`: “inactive”.
Consider `CS(=O)(=O)Nc1ccc(Nc2c3ccccc3nc3ccccc23)cc1`, for which the activity, negative = inhibition was -0.835% [at 11.4 µM] (inactive).
For the compound `c1ccc2c(CN3CCN(Cc4c[nH]c5ccccc45)CC3)c[nH]c2c1`, the activity, negative = inhibition is 1.09% [at 11.4 µM] (inactive).
Turning to `N[C@@H](CO)C(=O)NNCc1ccc(O)c(O)c1O`, the AC50 result is “inactive”.
Still for that read-out and setting: the same measure for `Cc1ccc(OCCCC(=O)N2CCOCC2)cc1`: 1.41 µM (active).
With `COc1ccc2c(c1)Cc1sc(NC(=O)c3ccco3)nc1-2`, the half-maximal activity concentration (AC50) was 14.1 µM (active).
Same read-out and setting: the entry for `CS(=O)(=O)N1CCC2(CCN(C(=O)Nc3cccc(F)c3)CC2)CC1` is “inactive”.
Same read-out and setting: the entry for `COCCCNC(=O)CCC(=O)Nc1ccc2nc(N3CCOCC3)cc(C)c2c1` is “inactive”; for `O=C(CN(Cc1ccccc1)S(=O)(=O)c1ccc2c(c1)OCCO2)N/N=C/c1ccc(F)cc1` it is 3.98 µM (active); for `CCC(C)C1NC(=S)N(C2CCCCC2)C1=O` (stereo unspecified) it is 2 µM (active).
On the same count and under the same terms, the entry for `O=C(NNC(=O)C1CCCCC1)c1cnccn1` is “inactive”; for `CN(C)Cc1ccccc1-c1nc(NCc2ccccc2)c2ccccc2n1` it is “inactive”; for `Cc1cc(N2CCN(C)CC2)nc2ccc(NC(=O)CCC(=O)NCc3ccco3)cc12` it is “inactive”.
For the compound `C=C1C(=O)O[C@@H]2[C@@H]1CC/C(C)=C\CC[C@@]1(C)O[C@H]21`, the AC50 entry is “inactive”.
The same measure, in the same setting: the figure for `COC(=O)C[C@@H]1O[C@H]1[C@H](C)[C@@H](OC)C(C)C` is 3.98 µM (active); for `CCC#CCOCC(=O)Nc1ccccc1` it is “inactive”; for `O=S(Cc1ccccc1)CC(O)(c1ccccc1)c1ccccc1` (stereo unspecified) it is 5.01 µM (active).
The same measure, in the same setting: the figure for `CCCCNC(=S)NNC(=O)c1sccc1C` is 0.794 µM (active); for `Cc1ccc(C2C3=C(CCCC3=O)Nc3nc(SCC(=O)NCc4ccco4)[nH]c(=O)c32)cc1` (stereo unspecified) it is “inactive”; for `COc1ccccc1CN1CCC2(CC1)CCN(C(=O)c1ccco1)CC2` it is “inactive”.
Same read-out and setting: the figure for `O=C(c1cccc(F)c1)N1CCC[C@@]2(CCN(Cc3nccs3)C2)C1` is 2.51 µM (active).
Consider `O=C(Nc1ccccc1Cl)c1ccn[nH]1`, for which the AC50 entry is “inactive”.
With `C/C(C[n+]1ccccc1)=N\N=C(N)N`, the activity, negative = inhibition is 40.3% [at 11.4 µM] (inactive).
Consider `CCOc1cccc(CNCCNC(=O)c2nonc2N)c1`, for which the AC50 was 15.8 µM (active).
Same read-out and setting: the same measure for `CCn1nc(C(=O)Nc2ccccc2C)c(Cl)c1Cl`: “inactive”; for `CCOC(=O)c1c(C)n(C)c2ccc(OC)c(NS(=O)(=O)c3ccc(Cl)s3)c12`: 0.282 µM (active); for `O=C(O)c1ccccc1-c1ccccc1C(=O)Nc1ccccc1`: “inactive”.
On the same count and under the same terms, the entry for `CC1(C)C(=O)N(CCN2CCC(C(=O)c3ccc(F)cc3)CC2)c2ccccc21` is “inactive”; for `Cc1cc(=O)oc(C)c1C(=O)N1CCCCC1` it is 4.47 µM (active); for `COc1ccc(NC(=O)CN2c3cccc4cccc(c34)S2(=O)=O)cc1` it is 10 µM (active).
On to `COc1cc(/C=C\C(=O)N2CCC=CC2=O)cc(OC)c1OC`, for which the AC50 entry was “inactive”.
Same read-out and setting: the figure for `COc1ccccc1NC(=O)CN1CCN(c2ccccc2F)CC1` is 2.51 µM (active); for `C(=C1/CCCC2=C1Nc1ncnn1C2c1ccccc1)/c1ccccc1` (stereo unspecified) it is “inactive”; for `COC(=O)[C@@]1(Cc2ccc(F)cc2)[C@@H]2C(=CC(=O)[C@H]2CC(=O)C(=O)N(C)C)CN1C(=O)c1ccccc1` it is 25.1 µM (active).
On the same count and under the same terms, the same measure for `NS(=O)(=O)c1cccc2c1c([N+](=O)[O-])cc1[nH]c(=O)c(=O)[nH]c12`: “inactive”; for `NC(=S)NCCC[C@@H](N)C(=O)O`: “inactive”.
With `N#C[C@H]1CN[C@H](N)N[C@@H]1N`, the activity, negative = inhibition is 14.3% [at 11.4 µM] (inactive).
Consider `CO[C@H]1COC(=O)[C@H](C)COC(=O)[C@@H](Cc2ccccc2)NC(=O)C/C=C\[C@H]1C`, for which the activity, negative = inhibition is -17.9% [at 11.4 µM] (inactive).
Regarding `NS(=O)(=O)c1ccc(N=Nc2ccc(O)c(C(=O)O)c2)cc1`, the activity, negative = inhibition is 5.09% [at 11.4 µM] (inactive).
Take `O=S(=O)(N/N=C\C=C\c1ccccc1)c1ccc(Br)cc1`: the half-maximal activity concentration (AC50) is 2 µM (active).
For `COc1ccc(NC(=O)CCNS(=O)(=O)c2ccc3c(c2)CCC(=O)N3)cc1`, the AC50 result was “inactive”.
`CCC(=O)Nc1ccc(C(=O)CSc2nnc(-c3ccc(O)cc3)n2CC2CCCO2)cc1OC` (stereo unspecified): the AC50 entry was “inactive”.
On the same count and under the same terms, the same measure for `COc1ccc2[nH]cc(CCNc3ncnc4ccc(-c5ccoc5)cc34)c2c1`: 7.94 µM (active); for `Cc1ccc(COn2c(-c3ccc(Cl)cc3)nc3ccc([N+](=O)[O-])cc32)cc1`: “inactive”.
On to `Cc1cc2cccc(C)c2nc1SCC(=O)N(C)c1nc(-c2ccccc2)cs1`, for which the AC50 result was “inactive”.
On the same count and under the same terms, the same measure for `COc1ccc(CCNC(=O)C2CCN(S(=O)(=O)N3CC(C)CC(C)C3)CC2)cc1OC` (stereo unspecified): 14.1 µM (active).
As for `CC(C)(C)c1ccc(O)c(CN(Cc2c(O)ccc3ccccc23)C2CCCCC2)c1`, the AC50 is 2 µM (active).
The same measure, in the same setting: the figure for `Cc1ccccc1-c1nc(N(C)C)c2ccccc2n1` is 20 µM (active); for `COC(=O)N1CCC2(CCN(Cc3cc(C(F)(F)F)cc(C(F)(F)F)c3)CC2)CC1` it is “inactive”; for `Cc1cccc(C(=O)NC2CCN(C(=S)NCc3ccco3)CC2)c1` it is 28.2 µM (active).
For the compound `CC(C)(C)C(=O)[C@H]1[C@H](c2ccccc2)[C@@]2(N=C(c3ccccc3)OC2=O)C2c3ccccc3C=NN21` (stereo partly specified), the concentration at half-maximal activity (AC50) is 1.12 µM (active).
Same read-out and setting: the same measure for `CCCCNC(=S)NNC(=O)CCn1nc(C)c(Br)c1C`: 11.2 µM (active).
`CC(C)NC(=O)N1CCC2(CC1)CCN(C(=O)c1cccc(F)c1)CC2`: the AC50 entry was “inactive”.
Still for that read-out and setting: the figure for `C/C(CCC(=O)OC[C@@H]1O[C@H](C#Cc2ccccc2)C=C[C@@H]1Oc1ccc(C)cc1)=N/O[C@@H](C)c1cn([C@H](CO)Cc2ccccc2)nn1` is 3.98 µM (active); for `Cn1c(=O)c2[nH]c(-c3ccccc3)nc2n(C)c1=O` it is “inactive”.
Same read-out and setting: the same measure for `COc1cc(OC)cc(C(=O)Nn2cc(C(=O)N3CCN(C)CC3)c3ccccc3c2=O)c1`: “inactive”; for `N[C@@H](Cn1ccc(=O)n(Cc2ccccc2C(=O)O)c1=O)C(=O)O`: 0.1 µM (active).
Consider `Cc1ccc(S(=O)(=O)N=Nc2c(O)[nH]c3cc(O)c(C(=O)O)cc23)cc1`, for which the activity, negative = inhibition was 38.4% [at 11.4 µM] (inactive).
Turning to `COc1cc(/C=N\Nc2ccc([N+](=O)[O-])cc2)ccc1OCC(=O)Nc1ccc(C)c(C)c1`, the AC50 was 3.98 µM (active).
As to `NC(=O)Nc1n[nH]c(-c2ccccc2)n1`, the activity, negative = inhibition was 13.8% [at 11.4 µM] (inactive).
Regarding `COC(=O)c1[nH]c2cc(OC)ccc2c1NC(=O)CCN1CCSCC1`, the AC50 result was “inactive”.
Still for that read-out and setting: the entry for `O=C(N/N=C/c1ccccn1)c1ccco1` is “inactive”.
As to `O=C(Oc1ccc2c(c1)CN(Cc1ccccc1)CO2)c1ccccc1`, the activity, negative = inhibition is -25.4% [at 11.4 µM] (inactive).
With `O=C(CSc1nncn1-c1ccccc1)Nc1ccc(N2CCOCC2)cc1`, the AC50 entry is “inactive”.
`COc1ccccc1N1CCN(CCCNc2cc(=O)n(C)c(=O)n2C)CC1`: the AC50 result is “inactive and 7.94 µM (active)”.
In the case of `CC1CN(C(=O)c2cc3c(s2)CCC3)CC(C)O1` (stereo unspecified), the concentration at half-maximal activity (AC50) was 14.1 µM (active).
Same read-out and setting: the same measure for `CCCc1nnc(SCC(=O)N2CCCCC2)n1CCCOC`: “inactive”.
Same read-out and setting: the same measure for `O=C(CCN1C(=O)c2cccc3cccc(c23)C1=O)N1CCN(Cc2ccc3c(c2)OCO3)CC1`: 1.58 µM (active); for `Cc1ccc(OCC(=O)N/N=C\c2c(C)n(C)c3ccccc23)c([N+](=O)[O-])c1`: 8.91 µM (active).
Still for that read-out and setting: the same measure for `Cc1ccc(CSc2nc3c(c(SCC(=O)O)n2)CCCC3)cc1`: “inactive”; for `Cc1noc(C)c1C(=O)N1CCC[C@@]2(CCN(Cc3nccs3)C2)C1`: “inactive”.
